Source: PubChem BioAssay (NCATS)
Values without a mark were called inactive. Inconclusive results are not listed. Calls of active or inactive are those of the source. Unless noted, the call rests on the fitted dose curve; in most records, active means well fitted curve in either direction with a large enough effect (not every such curve was filed as active); inconclusive means small, poorly fitted or top-dose-only effect, or another doubt; inactive means flat fitted curve, though single readings scatter.

Experiments:
[1] = molecular target: Lysosomal acid glucosylceramidase (Homo sapiens) (UniProt P04062); test: Glucocerebrosidase-p2 (AID 348; in the data active means potency below about 10 µM; further: potency means the concentration at half of the fitted maximal effect); details: purified GBA, blue fluorogenic substrate, 40 min
How it was run: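 Compounds titrated from 0.6 nM upwards against 0.2 nM enzyme in pH 5.9 citric acid/KH2PO4, taurocholate, tween-20; blue fluorogenic substrate 80 uM, 40 min room temperature, stopped and read Ex 365/Em 440 for AC50.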

[2] = AP1 Signaling Pathway (AID 357); details: ME-180 AP-1-bla reporter, EGF-induced, beta-lactamase ratio, 5 h; at 7.69 µM (top of the series) unless noted;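 further: ME-180 reporter cells stimulated with EGF at its EC50 level; on the % scale 0 is the no-effect control and ±100 the full control effect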
How it was run: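 Beta-lactamase reporter under AP-1 response element, ME-180 background. Stimulus: EC50 EGF. Compound exposure 5 h, 37 °C. Detection: CCF4, 2.5 h RT, 460/530 nm. Values: AC50 from titration.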

[3] = molecular target: Cytochrome P450 1A2 (Homo sapiens) (UniProt P05177); test: p450-cyp1a2 (AID 410; calls by dose curve; further: potency means the concentration at half of the fitted maximal effect;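 on activity change, negative = inhibition: -100% = full effect of reference inhibitor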); details: recombinant CYP1A2, luciferin-ME demethylation, luminescence; series mostly up to 11.4 µM
How it was run: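 Inhibition was calculated relative to 57 uM furafylline (full inhibition). The reaction used human CYP1A2 at 20nM with Luciferin-ME at its Km, 100uM, driven by an NADPH-regenerating system for 60 min at room temperature.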

[4] = Stat Signaling Pathway (AID 446); details: ME-180 SIE beta-lactamase reporter, IL-6 stimulated, 5 h; at 7.69 µM (top of the series) unless noted;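 further: ME-180 cervical cancer cells given 40 pM IL-6 alongside compound; SIE-controlled beta-lactamase reporter measured as 460/530 nm FRET emission ratio; on the % scale 0 is the no-effect control and ±100 the full control effect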
How it was run: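 Reporter line: ME-180 cervical carcinoma, SIE-beta-lactamase. Treatment: compound with 40 pM IL-6, 5 hrs, 37 C, in low-serum OPTI-MEM with 10 mM HEPES pH 7.3. Detection: 460/530 nm fluorescence.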

[5] = molecular target: Glucocorticoid receptor (Homo sapiens) (UniProt P04150); test: GR-GFP Redistribution (AID 450;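 active means compounds whose dose series gives a full or clear partial fitted curve of increased nuclear translocation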; further: potency means the concentration at half of the fitted maximal effect); details: U2OS GR-GFP nuclear translocation, laser cytometry, 2 h
[6] = molecular target: Glucocorticoid receptor (Homo sapiens) (UniProt P04150); test: GR-EFC Redistribution (AID 451; calls by dose curve; further: potency means the concentration at half of the fitted maximal effect); details: CHO-K1 GR-EFC translocation, beta-gal luminescence, 2 h
How it was run: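 Translocation of GR-ED fusion to nuclear EA restores b-gal, read by luminescence after 1 h room-temperature detection. Engineered CHO-K1 biosensor cells, 1,000/well, exposed 2 h at 37 C to titrations up to 46 uM final.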

[7] = molecular target: Mitogen-activated protein kinase 10 (Mus musculus) (UniProt Q61831); test: JNK3 AlphaScreen Assay (AID 530); details: JNK3 lysate, c-Jun phosphorylation; series mostly up to 11.4 µM;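 further: kinase came from lysate of stimulated human HepG2 cells; signal reports phosphorylation of biotinylated GST-cJun 1-79 at Ser73 with 10 µM ATP; on the % scale 0 is the no-effect control and ±100 the full control effect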
How it was run: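 Room-temperature AlphaScreen kinase assay; pre-activated HepG2 lysate as JNK3 source, biotin-GST-cJun(1-79) substrate, 10 uM ATP, compound 15 min preincubation.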

[8] = molecular target: 3',5'-cyclic-AMP phosphodiesterase 4B (Homo sapiens) (UniProt Q07343); test: qHTS Assay for Inhibitors of PDE-IV (AID 607; active means well fitted activation curve with a large enough effect in the main read-out, with a control signal flat, not every such curve was filed as active; further: % of control where 0% means no effect); details: HEK293 ACTOne CNG channel cells, membrane potential fluorescence; series mostly up to 22.9 µM
How it was run: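 Cell-based read-out of cAMP via a modified cyclic nucleotide-gated channel and membrane potential dye (535/590 nm) in HEK293 cells expressing PDE4 endogenously. Compounds tested up to 22.9 uM final; 100 uM RO 20-1724 reference.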

[9] = molecular target: Cytochrome P450 2C9 (Homo sapiens) (UniProt P11712); test: qHTS Assay for Inhibitors and Substrates of Cytochrome P450 2C9 (AID 883; active means well fitted curve in the direction sought with a large enough effect; an effect the other way counts as inactive or inconclusive; further: nearly all actives have a fitted effect of over 60% in size; further: potency means the concentration at half of the fitted maximal effect; on activity change, negative = inhibition: on the % scale 0 is the no-effect control and ±100 the full control effect); details: recombinant CYP2C9, luciferin-H luminescence, 60 min; series mostly up to 11.4 µM
How it was run: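 Turnover of Luciferin-H (100uM, KM) by 10nM human CYP2C9 was measured over 60 min at 37C with NADPH regeneration; inhibitors and some substrates reduce luminescence. Data normalized to sulphaphenazole 57uM.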

[10] = molecular target: Cytochrome P450 3A4 (Homo sapiens) (UniProt P08684); test: qHTS Assay for Activators of Cytochrome P450 3A4 (AID 885; active means well fitted curve in the direction sought with a large enough effect; an effect the other way counts as inactive or inconclusive; further: nearly all actives have a fitted effect of over 65% in size); details: recombinant CYP3A4, Luciferin-PPXE luminescence, 60 min; series mostly up to 11.4 µM
How it was run: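 Signal was normalized against complete inhibition by 57 uM ketoconazole. The reaction used 20nM CYP3A4 with 25uM Luciferin-PPXE, 10-min compound preincubation and a 60-min NADPH-supported step at RT.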

[11] = molecular target: Cytochrome P450 2C19 (Homo sapiens) (UniProt P33261); test: qHTS Assay for Inhibitors and Substrates of Cytochrome P450 2C19 (AID 899; active means well fitted curve in the direction sought with a large enough effect; an effect the other way counts as inactive or inconclusive; further: potency means the concentration at half of the fitted maximal effect; nearly all actives have a fitted effect of over 60% in size); details: recombinant CYP2C19, luciferin-H EGE luminescence; series mostly up to 11.4 µM
How it was run: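 Reactions contain 5nM enzyme, 10uM Luciferin-H EGE (KM) and 50mM KPO4; compound preincubates 10 min at 37C, NADPH regeneration starts turnover for 60 min. Luminescence after detection reagent gives activity.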

[12] = molecular target: Cytochrome P450 3A4 (Homo sapiens) (UniProt P08684); test: qHTS Assay for Inhibitors and Substrates of Cytochrome P450 3A4 (AID 884; active means well fitted curve in the direction sought with a large enough effect; an effect the other way counts as inactive or inconclusive; further: potency means the concentration at half of the fitted maximal effect; nearly all actives have a fitted effect of over 50% in size); details: recombinant CYP3A4, Luciferin-PPXE luminescence; series mostly up to 57.1 µM
How it was run: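 20 nM human CYP3A4 with 25 uM Luciferin-PPXE (at KM) in 200 mM KPO4, preincubated 10 min with compound; NADPH regeneration started a 60 min RT reaction. Luciferin detected by luminescence, normalized to 57 uM ketoconazole as full inhibition.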

[13] = molecular target: Cytochrome P450 2D6 (Homo sapiens) (UniProt P10635); test: qHTS Assay for Inhibitors and Substrates of Cytochrome P450 2D6 (AID 891; active means well fitted curve in the direction sought with a large enough effect; an effect the other way counts as inactive or inconclusive; further: potency means the concentration at half of the fitted maximal effect; nearly all actives have a fitted effect of over 60% in size); details: recombinant CYP2D6, luciferin-ME EGE luminescence; series mostly up to 11.4 µM
How it was run: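 Human CYP2D6 (5 nM) with 30 uM Luciferin-ME EGE (at Km) in 100 mM KPO4, compound preincubated 10 min, then NADPH regeneration system for 60 min at room temperature. Luciferin read by luminescence; normalized to 1.43 uM quinidine.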

[14] = qHTS Assay for Identification of Small Molecule Agonists for Hypoxia Response Element Signaling Pathway (AID 914; active means well fitted activation curve with a large enough effect in the signal ratio, with a control signal flat, not every such curve was filed as active; the % refers to the signal ratio; further: % of control where 0% means no effect); details: ME-180 (cervical carcinoma) HRE-bla reporter, beta-lactamase ratio, CoCl2, 17 h; activation: hits give high values
How it was run: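 qHTS titration; ME-180 HRE-bla cells; EC50 CoCl2 co-treatment, 17 h at 37 degrees Celsius; CCF4 dye, ex 405nm, em 460nm and 530nm; %Activity from ratio; AC50.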

Chain of Cytochrome P450 2D6 (Homo sapiens) (P10635 whole entry, looked up): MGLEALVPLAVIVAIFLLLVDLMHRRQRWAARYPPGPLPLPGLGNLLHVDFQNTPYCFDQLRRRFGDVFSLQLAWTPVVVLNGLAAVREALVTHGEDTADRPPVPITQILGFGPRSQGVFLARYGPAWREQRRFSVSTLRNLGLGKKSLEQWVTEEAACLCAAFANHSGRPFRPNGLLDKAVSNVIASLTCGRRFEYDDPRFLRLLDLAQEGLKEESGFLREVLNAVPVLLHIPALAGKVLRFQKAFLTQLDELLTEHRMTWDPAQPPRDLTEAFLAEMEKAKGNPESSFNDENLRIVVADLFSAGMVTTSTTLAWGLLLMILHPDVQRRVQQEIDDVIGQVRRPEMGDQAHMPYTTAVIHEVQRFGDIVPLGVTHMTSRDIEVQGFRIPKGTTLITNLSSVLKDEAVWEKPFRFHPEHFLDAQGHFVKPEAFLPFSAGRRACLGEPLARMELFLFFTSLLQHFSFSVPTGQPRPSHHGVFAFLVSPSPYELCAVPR
Chain of 3',5'-cyclic-AMP phosphodiesterase 4B (Homo sapiens) (Q07343 whole entry, looked up): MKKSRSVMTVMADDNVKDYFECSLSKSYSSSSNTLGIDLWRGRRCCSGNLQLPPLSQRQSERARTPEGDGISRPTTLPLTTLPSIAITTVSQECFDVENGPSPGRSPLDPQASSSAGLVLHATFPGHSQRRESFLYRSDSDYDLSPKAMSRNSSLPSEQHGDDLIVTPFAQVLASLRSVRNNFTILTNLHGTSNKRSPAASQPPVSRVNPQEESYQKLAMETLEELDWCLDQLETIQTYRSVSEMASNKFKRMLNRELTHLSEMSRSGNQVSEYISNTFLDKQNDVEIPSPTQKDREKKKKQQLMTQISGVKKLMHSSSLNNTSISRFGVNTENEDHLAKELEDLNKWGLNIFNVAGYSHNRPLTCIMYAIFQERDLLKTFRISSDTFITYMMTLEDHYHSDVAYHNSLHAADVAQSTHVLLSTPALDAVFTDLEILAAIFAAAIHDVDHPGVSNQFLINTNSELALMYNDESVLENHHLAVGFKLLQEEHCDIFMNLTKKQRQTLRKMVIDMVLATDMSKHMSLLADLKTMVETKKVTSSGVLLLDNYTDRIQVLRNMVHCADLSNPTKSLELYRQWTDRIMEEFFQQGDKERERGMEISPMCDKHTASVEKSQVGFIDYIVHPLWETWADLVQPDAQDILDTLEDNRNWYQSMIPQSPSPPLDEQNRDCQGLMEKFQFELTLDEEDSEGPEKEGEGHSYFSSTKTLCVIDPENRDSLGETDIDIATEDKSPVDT
Chain of Cytochrome P450 2C9 (Homo sapiens) (P11712 whole entry, looked up): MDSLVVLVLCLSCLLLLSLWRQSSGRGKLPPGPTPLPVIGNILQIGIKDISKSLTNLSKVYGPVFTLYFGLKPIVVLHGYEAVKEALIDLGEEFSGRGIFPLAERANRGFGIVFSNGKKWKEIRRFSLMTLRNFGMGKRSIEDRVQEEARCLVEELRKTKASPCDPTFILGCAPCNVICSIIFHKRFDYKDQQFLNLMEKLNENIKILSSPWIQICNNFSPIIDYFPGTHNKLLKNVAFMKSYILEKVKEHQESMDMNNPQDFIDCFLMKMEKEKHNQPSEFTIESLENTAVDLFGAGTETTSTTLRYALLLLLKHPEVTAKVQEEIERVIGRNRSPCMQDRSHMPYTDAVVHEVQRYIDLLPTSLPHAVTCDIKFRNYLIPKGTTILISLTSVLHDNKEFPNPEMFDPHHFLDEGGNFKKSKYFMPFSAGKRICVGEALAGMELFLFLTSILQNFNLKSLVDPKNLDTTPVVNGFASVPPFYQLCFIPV
Chain of Cytochrome P450 2C19 (Homo sapiens) (P33261 whole entry, looked up): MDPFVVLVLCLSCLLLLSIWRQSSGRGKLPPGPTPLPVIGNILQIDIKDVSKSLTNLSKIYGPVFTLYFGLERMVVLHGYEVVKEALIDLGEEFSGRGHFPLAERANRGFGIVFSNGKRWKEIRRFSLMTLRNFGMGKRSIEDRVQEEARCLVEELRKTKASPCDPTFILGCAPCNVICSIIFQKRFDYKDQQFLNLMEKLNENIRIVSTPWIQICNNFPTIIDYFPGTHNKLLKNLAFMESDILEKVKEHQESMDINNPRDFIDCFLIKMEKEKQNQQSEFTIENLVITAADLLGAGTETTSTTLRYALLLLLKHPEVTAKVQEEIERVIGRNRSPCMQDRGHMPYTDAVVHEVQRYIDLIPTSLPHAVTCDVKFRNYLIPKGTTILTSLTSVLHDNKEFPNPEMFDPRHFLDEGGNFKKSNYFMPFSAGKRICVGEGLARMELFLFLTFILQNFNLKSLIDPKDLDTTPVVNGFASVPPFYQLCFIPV
Chain of Cytochrome P450 1A2 (Homo sapiens) (P05177 whole entry, looked up): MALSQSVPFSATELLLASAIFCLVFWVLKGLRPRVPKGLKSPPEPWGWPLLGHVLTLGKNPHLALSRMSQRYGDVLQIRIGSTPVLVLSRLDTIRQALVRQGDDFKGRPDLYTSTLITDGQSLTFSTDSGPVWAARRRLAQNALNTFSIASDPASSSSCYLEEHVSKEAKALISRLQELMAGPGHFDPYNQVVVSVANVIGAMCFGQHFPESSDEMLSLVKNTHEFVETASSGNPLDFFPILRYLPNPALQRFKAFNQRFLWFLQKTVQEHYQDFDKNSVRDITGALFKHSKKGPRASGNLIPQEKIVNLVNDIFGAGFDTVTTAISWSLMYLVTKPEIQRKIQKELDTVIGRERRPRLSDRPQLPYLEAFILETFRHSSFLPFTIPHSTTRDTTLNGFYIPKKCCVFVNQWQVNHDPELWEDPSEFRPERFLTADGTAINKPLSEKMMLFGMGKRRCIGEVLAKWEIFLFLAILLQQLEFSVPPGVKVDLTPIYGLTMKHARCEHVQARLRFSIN
Chain of Lysosomal acid glucosylceramidase (Homo sapiens) (P04062 whole entry, looked up): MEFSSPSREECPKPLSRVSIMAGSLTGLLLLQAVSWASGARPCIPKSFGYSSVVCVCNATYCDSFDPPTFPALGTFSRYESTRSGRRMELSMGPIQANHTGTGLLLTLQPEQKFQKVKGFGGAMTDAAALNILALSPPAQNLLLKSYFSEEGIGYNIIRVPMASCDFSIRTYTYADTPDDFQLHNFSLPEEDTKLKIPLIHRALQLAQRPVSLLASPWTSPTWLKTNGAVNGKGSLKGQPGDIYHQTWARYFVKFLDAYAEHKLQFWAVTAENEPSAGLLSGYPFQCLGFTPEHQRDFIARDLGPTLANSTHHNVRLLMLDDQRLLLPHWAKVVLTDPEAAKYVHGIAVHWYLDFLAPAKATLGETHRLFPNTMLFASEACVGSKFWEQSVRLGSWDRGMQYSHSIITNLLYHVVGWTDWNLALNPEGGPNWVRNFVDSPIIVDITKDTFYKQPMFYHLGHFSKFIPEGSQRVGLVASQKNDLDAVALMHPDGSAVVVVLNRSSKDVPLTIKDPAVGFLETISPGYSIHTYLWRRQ
Chain of Cytochrome P450 3A4 (Homo sapiens) (P08684 whole entry, looked up): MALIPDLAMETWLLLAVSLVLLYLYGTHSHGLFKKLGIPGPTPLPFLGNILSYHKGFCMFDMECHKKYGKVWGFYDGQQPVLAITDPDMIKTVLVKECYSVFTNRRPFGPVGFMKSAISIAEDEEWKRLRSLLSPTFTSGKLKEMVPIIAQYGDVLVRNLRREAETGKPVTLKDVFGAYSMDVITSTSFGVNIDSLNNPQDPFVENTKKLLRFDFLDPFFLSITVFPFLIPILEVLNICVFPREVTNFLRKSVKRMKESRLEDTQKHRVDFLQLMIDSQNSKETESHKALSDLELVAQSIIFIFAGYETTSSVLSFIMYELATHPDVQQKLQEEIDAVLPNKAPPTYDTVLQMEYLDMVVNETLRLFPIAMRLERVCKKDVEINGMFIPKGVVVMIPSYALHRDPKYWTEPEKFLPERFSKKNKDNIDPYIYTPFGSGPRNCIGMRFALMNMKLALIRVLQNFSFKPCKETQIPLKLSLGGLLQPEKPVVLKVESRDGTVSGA
Chain of Glucocorticoid receptor (Homo sapiens) (P04150 whole entry, looked up, the tested form may be a part): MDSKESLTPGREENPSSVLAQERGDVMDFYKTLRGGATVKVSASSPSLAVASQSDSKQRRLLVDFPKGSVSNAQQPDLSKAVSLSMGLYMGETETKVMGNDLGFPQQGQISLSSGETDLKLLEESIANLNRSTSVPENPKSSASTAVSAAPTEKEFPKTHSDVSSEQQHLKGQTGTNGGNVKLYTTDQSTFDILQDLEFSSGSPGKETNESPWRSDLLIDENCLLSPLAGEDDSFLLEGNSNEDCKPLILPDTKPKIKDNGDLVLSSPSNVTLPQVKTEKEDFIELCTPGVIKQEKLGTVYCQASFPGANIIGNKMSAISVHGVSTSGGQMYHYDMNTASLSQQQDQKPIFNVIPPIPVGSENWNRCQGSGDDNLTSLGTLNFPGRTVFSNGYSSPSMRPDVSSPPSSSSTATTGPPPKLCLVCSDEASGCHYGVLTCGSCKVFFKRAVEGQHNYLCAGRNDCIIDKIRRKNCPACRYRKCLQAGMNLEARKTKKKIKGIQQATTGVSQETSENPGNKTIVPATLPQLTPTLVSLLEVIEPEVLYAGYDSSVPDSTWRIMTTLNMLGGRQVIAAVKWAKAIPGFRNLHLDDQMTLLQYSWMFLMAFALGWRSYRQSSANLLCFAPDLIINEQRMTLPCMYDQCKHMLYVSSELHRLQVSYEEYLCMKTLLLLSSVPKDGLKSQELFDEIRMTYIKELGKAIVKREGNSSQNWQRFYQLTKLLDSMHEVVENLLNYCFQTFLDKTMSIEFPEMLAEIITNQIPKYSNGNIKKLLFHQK

SMILES: N[C@@H](Cc1cccnn1)C(=O)O
- Potency [1]: > 11.4 µM
- activity change, negative = inhibition [2]: 2.23%
- Potency [3]: 3.16 µM (active)
- activity, negative = inhibition [4]: 2.86%
- Potency [5]: > 46 µM
- Potency [6]: > 9.22 µM
- Potency [7]: inactive
- Potency [8]: inactive

SMILES: COc1ccc2c(Cc3c4ccccc4cc4ccccc34)cncc2c1O
- Potency [1]: > 11.4 µM
- activity change, negative = inhibition [2]: 9.25%
- Potency [3]: 0.126 µM (active)
- activity, negative = inhibition [4]: -0.764%
- Potency [5]: > 46 µM
- Potency [6]: > 9.22 µM
- Potency [7]: inactive
- Potency [8]: inactive
- Potency [9]: inactive
- Potency [10]: inactive
- Potency [11]: 2.51 µM (active)

SMILES: CN1CCN(CC(=O)N2c3ccccc3Sc3cc4ccccc4cc32)CC1
- Potency [1]: > 11.4 µM
- activity change, negative = inhibition [2]: 12.2%
- activity change, negative = inhibition [3]: -21.6% [at 2.29 µM]
- activity, negative = inhibition [4]: -5.37%
- Potency [5]: > 46 µM
- Potency [6]: > 9.22 µM
- Potency [7]: inactive
- Potency [8]: inactive
- Potency [10]: inactive

SMILES: CN1CCc2ccccc2[C@@H]1Cc1ccccc1NC(=O)c1sc2ccccc2c1Cl
- Potency [1]: > 11.4 µM
- activity change, negative = inhibition [2]: -4.19%
- Potency [3]: 5.01 µM (active)
- activity, negative = inhibition [4]: 4.41%
- Potency [5]: > 46 µM
- Potency [6]: > 9.22 µM
- Potency [7]: inactive
- Potency [8]: inactive
- Potency [12]: 1.58 µM (active)
- Potency [10]: inactive
- Potency [13]: 79.4 nM (active)
- Potency [11]: 2.51 µM (active)

SMILES: COc1ccc(Cc2ccccc2C(=O)O)c2ccccc12
- Potency [1]: > 11.4 µM
- activity change, negative = inhibition [2]: -1.93%
- activity change, negative = inhibition [3]: 2.8% [at 2.29 µM]
- activity, negative = inhibition [4]: -28.9%
- Potency [5]: > 46 µM
- Potency [6]: > 9.22 µM
- Potency [7]: inactive
- Potency [8]: inactive
- Potency [9]: 3.98 µM (active)

SMILES: N#CC(C#N)=NNc1ccc2cn[nH]c2c1
- Potency [1]: > 11.4 µM
- activity change, negative = inhibition [2]: 1.21%
- Potency [3]: 1.26 µM (active)
- activity, negative = inhibition [4]: -12%
- Potency [5]: > 46 µM
- Potency [6]: > 9.22 µM
- Potency [7]: inactive
- Potency [8]: inactive
- Potency [9]: 2.51 µM (active)
- Potency [10]: inactive

SMILES: Oc1c(CN2CCN(c3ccccc3)CC2)cc(Br)c2cccnc12
- Potency [1]: > 11.4 µM
- activity change, negative = inhibition [2]: 3.27%
- Potency [3]: 1.26 µM (active)
- activity, negative = inhibition [4]: -0.132%
- Potency [5]: > 46 µM
- Potency [6]: > 9.22 µM
- Potency [7]: inactive
- Potency [8]: inactive

SMILES: O=C(O)C[C@H](S)C(=O)O
- Potency [1]: > 11.4 µM
- activity change, negative = inhibition [2]: -3.09%
- Potency [3]: inactive
- activity, negative = inhibition [4]: -8.04%
- Potency [5]: > 46 µM
- Potency [6]: > 9.22 µM
- Potency [7]: inactive
- Potency [8]: inactive

SMILES: O[C@H](C[C@@H]1CCCCN1)c1ccc2c(c1)oc1ccccc12
- Potency [1]: > 11.4 µM
- activity change, negative = inhibition [2]: 6.24%
- activity change, negative = inhibition [3]: -10.4% [at 2.29 µM]
- activity, negative = inhibition [4]: 4%
- Potency [5]: > 46 µM
- Potency [6]: > 9.22 µM
- Potency [8]: inactive
- activation [14]: -0.884%

SMILES: O=[N+]([O-])c1ccc(C2=Nn3c(nnc3-c3ccc(Cl)cc3)SC2)o1
- Potency [1]: > 11.4 µM
- activity change, negative = inhibition [2]: 22.7%
- Potency [3]: 0.158 µM (active)
- activity, negative = inhibition [4]: -6.24%
- Potency [5]: > 46 µM
- Potency [6]: > 9.22 µM
- Potency [7]: inactive
- Potency [8]: inactive
- Potency [11]: 2.51 µM (active)

SMILES: CC1(C)N=C(N)N=C(N)N1CCCCc1ccccc1
- Potency [1]: > 11.4 µM
- activity change, negative = inhibition [2]: 7.1%
- activity change, negative = inhibition [3]: -4.3% [at 2.29 µM]
- activity, negative = inhibition [4]: 0.495%
- Potency [5]: > 46 µM
- Potency [6]: > 9.22 µM
- Potency [7]: inactive
- Potency [8]: inactive
- Potency [13]: 3160 nM (active)

SMILES: Cc1ccc(S(=O)(=O)O[C@H]2C[C@@H](C(C)(C)C)CC[C@@H]2c2ccccc2)cc1
- Potency [1]: > 11.4 µM
- activity change, negative = inhibition [2]: 7.67%
- activity change, negative = inhibition [3]: -22.8% [at 2.29 µM]
- activity, negative = inhibition [4]: 4.83%
- Potency [5]: > 46 µM
- Potency [6]: > 9.22 µM
- Potency [7]: inactive
- Potency [10]: inactive
- Potency [11]: 3.16 µM (active)

SMILES: N=c1sc2ccccc2n1CCS (tested in a mixture with another compound)
- Potency [1]: 4.5 µM (active)
- activity change, negative = inhibition [2]: 6.12%
- Potency [3]: 1 µM (active)
- activity, negative = inhibition [4]: -20%
- Potency [5]: > 46 µM
- Potency [6]: > 9.22 µM
- Potency [7]: inactive
- Potency [8]: inactive
- Potency [10]: inactive
- Potency [13]: 316 nM (active)
- Potency [11]: 1.58 µM (active)

SMILES: CCN(Cc1cc(Cl)cc(C)c1O)Cc1c(O)ccc2ccccc12
- Potency [1]: > 11.4 µM
- activity change, negative = inhibition [2]: -8.15%
- Potency [3]: 1 µM (active)
- activity, negative = inhibition [4]: 1.25%
- Potency [5]: > 46 µM
- Potency [6]: > 9.22 µM
- Potency [7]: inactive
- Potency [8]: inactive
- Potency [13]: 1260 nM (active)
- Potency [11]: 1.26 µM (active)

SMILES: CC1(C)N=C(N)N=C(N)N1c1cccc(CSc2ccccc2)c1
- Potency [1]: > 11.4 µM
- activity change, negative = inhibition [2]: -4.06%
- activity change, negative = inhibition [3]: -17.2% [at 2.29 µM]
- activity, negative = inhibition [4]: 2.13%
- Potency [5]: > 46 µM
- Potency [6]: > 9.22 µM
- Potency [7]: inactive
- Potency [8]: inactive
- Potency [13]: 251 nM (active)
